Compounds with a hit are over-represented: about 13% of the library has one in this group of screens.
USP17 block = inhibitors of human USP17 deubiquitinase. Ubiquitin carboxyl-terminal hydrolase 17-like protein 5 (Homo sapiens), A8MUK1. purified USP17, Ub-rhodamine cleavage fluorescence, 3 h. inhibition, % at 50 µM. actives 6.5% (n = 47,000). AID 1645855, 2021
USP8 block = inhibitors of human USP8 deubiquitinase | actives 4.2% (n = 47,000) | AID 1645853, 2021 | inhibition, % at 20 µM | purified USP8, Ub-rhodamine cleavage fluorescence, 30 min
USP30 inh = inhibitors of human USP30 deubiquitinase; Ubiquitin carboxyl-terminal hydrolase 30 (Homo sapiens), Q70CQ3; purified USP30, Ub-rhodamine cleavage fluorescence; inhibition, % at 25 µM; actives 5.3% (n = 47,000)
USP10 block = inhibitors of human USP10 deubiquitinase; actives 1.1% (n = 47,000); purified USP10, Ub-rhodamine fluorescence, 60 min; inhibition, % at 20 µM; Ubiquitin carboxyl-terminal hydrolase 10 (Homo sapiens), Q14694
Target sequence (Q14694 whole entry, looked up): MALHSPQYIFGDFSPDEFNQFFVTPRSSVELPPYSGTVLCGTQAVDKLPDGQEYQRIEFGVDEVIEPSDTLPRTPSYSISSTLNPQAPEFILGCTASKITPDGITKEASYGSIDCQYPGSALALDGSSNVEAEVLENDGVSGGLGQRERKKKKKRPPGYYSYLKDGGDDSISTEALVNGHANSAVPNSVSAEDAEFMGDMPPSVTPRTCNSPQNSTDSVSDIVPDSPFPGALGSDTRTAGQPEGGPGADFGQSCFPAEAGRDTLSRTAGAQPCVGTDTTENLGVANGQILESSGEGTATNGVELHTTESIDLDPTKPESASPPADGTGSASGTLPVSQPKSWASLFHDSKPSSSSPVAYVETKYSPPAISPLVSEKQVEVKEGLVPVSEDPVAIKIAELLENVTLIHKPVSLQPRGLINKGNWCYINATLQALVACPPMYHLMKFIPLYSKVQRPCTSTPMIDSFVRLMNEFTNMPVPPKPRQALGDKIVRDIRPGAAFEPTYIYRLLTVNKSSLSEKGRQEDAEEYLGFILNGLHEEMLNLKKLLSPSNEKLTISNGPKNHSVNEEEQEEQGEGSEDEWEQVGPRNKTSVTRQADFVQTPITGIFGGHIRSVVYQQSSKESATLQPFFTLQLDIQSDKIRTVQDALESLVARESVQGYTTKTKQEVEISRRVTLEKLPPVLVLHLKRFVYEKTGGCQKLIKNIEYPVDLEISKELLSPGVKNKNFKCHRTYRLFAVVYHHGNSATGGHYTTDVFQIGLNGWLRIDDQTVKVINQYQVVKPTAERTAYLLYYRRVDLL
USP28 inh = inhibitors of human USP28 deubiquitinase | inhibition, % at 25 µM | Ubiquitin carboxyl-terminal hydrolase 28 (Homo sapiens), Q96RU2 | purified USP28, Ub-rhodamine cleavage fluorescence, 30 min | actives 3% (n = 47,000)
Active calls of the source: *. Rule as the data show it: active = inhibition above about 30%; inactive = the rest.

Screening O=C1CSC(c2cccc([N+](=O)[O-])c2)c2c(n(C3CCCCC3)[nH]c2=O)N1 (configuration not stated) returned USP17 block 0.0, USP8 block -45.8, USP30 inh -11.2, USP10 block 4.3 and USP28 inh -3.5.
Screening O=C1CC[C@]2(O)c3c(ccc(O)c31)-c1ccc(O)c3c1[C@H]2[C@@H]1O[C@@H]1C3=O returned USP17 block -211.5, USP8 block -323.3, USP30 inh inactive, USP10 block -7.7 and USP28 inh -210.5.
`CCOc1ccc(C2SCC(=O)Nc3c2c(=O)[nH]n3C2CCCC2)cc1` (configuration not stated) gave USP17 block 11.7, USP8 block 23.4, USP30 inh 19.2, USP10 block 2.2 and USP28 inh 8.0.
`CCOC(=O)c1c(C)n(C2CC2)c2ccc(OC)cc12` gave USP17 block 4.8, USP8 block 7.7, USP30 inh -8.1, USP10 block -0.2 and USP28 inh 37.1*.
For O=C1CSC(c2ccc(Cl)cc2)c2c(-c3ccccc3)nn(-c3ccccc3)c2N1 (configuration not stated) the results were USP17 block 5.1, USP8 block 7.3, USP30 inh 31.9*, USP10 block 2.9 and USP28 inh 43.2*.
`CN=C(N)NCCC/C=C/CCC[C@H](C)C[C@H](C)C1OC(=O)C(C)C(O)/C=C/C(C)C(O)CC(O)C(C)C(O)CCC(C)C(O)CC2(O)OC(CC(OC(=O)CC(=O)O)CC(O)CC(O)C(C)C(O)/C=C/C=C/C1C)CC(O)C2O` (some centres not stated) gave USP17 block 31.6*, USP8 block 5.8, USP30 inh 10.6, USP10 block -2.0 and USP28 inh 34.4*.
Screening O=C(NC[C@H]1OC[C@@H]2CCNC[C@@H]21)c1ccnnc1 returned USP17 block 0.0, USP8 block -35.7, USP30 inh -7.0, USP10 block 1.1 and USP28 inh -10.4.
COc1cc(C2SCC(=O)Nc3c2c(-c2ccccc2)nn3-c2ccccc2)cc(OC)c1OC (configuration not stated) was read as USP17 block 6.9, USP8 block -11.2, USP30 inh -0.7, USP10 block 0.0 and USP28 inh 77.1*.
For O=C1CSC(c2ccc3c(c2)OCO3)c2c(n(C3CCCC3)[nH]c2=O)N1 (configuration not stated) the results were USP17 block 0.0, USP8 block 0.0, USP30 inh 22.8, USP10 block 0.4 and USP28 inh 2.4.
Screening COc1cccc(C2SCC(=O)Nc3c2c(C)nn3-c2nc(C)cc(C)n2)c1 (configuration not stated) returned USP17 block -4.7, USP8 block -5.9, USP30 inh -10.6, USP10 block -3.0 and USP28 inh -12.7.
O=C1CSC(c2cccc([N+](=O)[O-])c2)c2c(n(C3CCCCCC3)[nH]c2=O)N1 (configuration not stated) was read as USP8 block 39.7*, USP30 inh 27.7, USP10 block 10.3 and USP28 inh 7.6.
Screening Cc1cc(C)nc(-n2nc(C)c3c2NC(=O)CSC3c2ccccc2F)n1 (configuration not stated) returned USP17 block 36.5*, USP8 block -5.7, USP30 inh 87.4*, USP10 block -4.0 and USP28 inh 2.1.
Screening Cc1ccc(C2SCC(=O)Nc3c2c(=O)[nH]n3C2CCCCCC2)cc1 (configuration not stated) returned USP17 block 18.9, USP8 block 73.4*, USP30 inh 29.5, USP10 block 14.8 and USP28 inh 9.2.
For CC[C@@]1([C@@H]2O[C@@H]([C@H]3O[C@@](O)(CO)[C@H](C)C[C@@H]3C)C[C@@H]2C)CC[C@H]([C@]2(C)CC[C@]3(C[C@H](O)[C@@H](C)[C@@H]([C@@H](C)[C@@H](O)[C@H](C)C(=O)O)O3)O2)O1 the results were USP17 block -77.3, USP8 block 0.2, USP30 inh -12.9, USP10 block -0.5 and USP28 inh -19.9.
Screening CC12CN3CC(C)(CN(C1)C3(C)C)C2=O returned USP17 block 3.1, USP8 block 1.9, USP30 inh 7.8, USP10 block 0.3 and USP28 inh -6.0.
Cc1ccccc1-n1c(CSc2ccc(Cl)cc2)nc2ccc(Cl)cc2c1=O was read as USP17 block 7.4, USP8 block 3.5, USP30 inh 7.9, USP10 block 3.4 and USP28 inh -16.6.
Cc1nn(C2CCCC2)c2c1C(c1ccc3c(c1)OCO3)SCC(=O)N2 (configuration not stated) was read as USP17 block -12.4, USP8 block -160.4, USP30 inh 30.3*, USP10 block 2.6 and USP28 inh 8.7.
CO[C@@H]1C[C@@H](C[C@H]2CC[C@H](C)[C@H]([C@@H](C)C(=O)O)O2)O[C@]2(O[C@](C)([C@H]3CC[C@@](C)([C@@H]4O[C@@H]([C@H]5O[C@@](O)(CO)[C@H](C)C[C@@H]5C)C[C@@H]4C)O3)C[C@H]2C)[C@@H]1C was read as USP17 block 17.3, USP8 block 2.3, USP30 inh 33.8*, USP10 block 18.1 and USP28 inh 19.5.
